Out of some 1,300 compounds screened, about 980 (75%) were called active. Another 4% or so got no clear call; they are omitted. The list shows a part of the results.
What follows are compounds tested against Sulfhydryl oxidase 1 (Homo sapiens) (UniProt O00391) (assay: QSOX1 enzyme inhibitors, primary screen, biochemical, HyperBlu H2O2 luminescence, HTS (AID 1347420; also: values above 100% were filed as inconclusive)). Settings: recombinant QSOX1, HyperBlu H2O2 luminescence; at 12.5 µM; stronger effect = higher value; active = any value above zero.
Sequence of Sulfhydryl oxidase 1 (Homo sapiens) (O00391 whole entry, looked up): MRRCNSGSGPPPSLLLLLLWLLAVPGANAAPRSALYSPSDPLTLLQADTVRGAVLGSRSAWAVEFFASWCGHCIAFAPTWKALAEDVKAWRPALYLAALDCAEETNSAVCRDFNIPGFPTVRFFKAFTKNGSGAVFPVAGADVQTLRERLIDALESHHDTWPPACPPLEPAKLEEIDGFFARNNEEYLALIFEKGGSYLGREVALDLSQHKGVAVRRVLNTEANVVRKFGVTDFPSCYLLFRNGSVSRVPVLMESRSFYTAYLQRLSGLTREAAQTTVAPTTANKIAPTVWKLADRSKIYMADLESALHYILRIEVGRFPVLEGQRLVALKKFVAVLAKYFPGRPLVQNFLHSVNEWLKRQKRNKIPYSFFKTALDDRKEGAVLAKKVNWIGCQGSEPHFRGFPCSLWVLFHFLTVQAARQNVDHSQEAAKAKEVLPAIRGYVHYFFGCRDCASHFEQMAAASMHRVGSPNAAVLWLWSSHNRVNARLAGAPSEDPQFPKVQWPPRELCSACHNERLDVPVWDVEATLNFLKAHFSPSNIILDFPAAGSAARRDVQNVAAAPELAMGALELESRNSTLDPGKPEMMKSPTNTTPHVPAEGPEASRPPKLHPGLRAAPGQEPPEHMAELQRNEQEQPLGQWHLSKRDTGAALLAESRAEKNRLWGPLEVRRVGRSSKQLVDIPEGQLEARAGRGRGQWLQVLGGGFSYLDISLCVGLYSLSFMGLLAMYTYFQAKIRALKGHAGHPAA

Row | Structure (SMILES) | inhibition
1 | CCc1cccc2c3c([nH]c12)C(CC)(CC(=O)O)OCC3 (stereo not drawn) | -6% (inactive)
2 | CC(=O)O[C@H]1Cc2ccccc2N(C(N)=O)c2ccccc21 | -8.4% (inactive)
3 | OCC1O[C@H]([S-])[C@@H](O)C(O)[C@@H]1O.[Au+] (stereo partly drawn) | 29.5% (active)
4 | NS(=O)(=O)C1=[C+]C=[C+]c2c1c([N+](=O)[O-])cc1nc([O-])c([O-])nc21 | 79% (active)
5 | CN1C(=O)CC[C@H]1c1cccnc1 | 3.9% (active)
6 | CC(=O)/C=C1\C(=O)N(C)c2ccccc21 | 4.3% (active)
7 | Nc1nc(N)c2nc(CNc3ccc(C(=O)NC(CCC(=O)O)C(=O)O)cc3)cnc2n1 (stereo not drawn) | 34.3% (active)
8 | CCCCCCN(CCCCCC)C(=O)Cc1c(-c2ccc(F)cc2)[nH]c2ccccc12 | 22.4% (active)
9 | Nc1ncnc2c1ncn2[C@@H]1O[C@H](COP(=O)(O)CP(=O)(O)OP(=O)(O)O)[C@H](O)C1O (stereo partly drawn) | 13.7% (active)
10 | OCC1NCC(O)C(O)C1O (stereo not drawn) | 14.4% (active)
11 | N=C(N)SCCc1cnc[nH]1 | -0.5% (inactive)
12 | Oc1cc2c(cc1O)C(c1ccccc1)CNCC2 (stereo not drawn) | 57.5% (active)
13 | CNC[C@H](O)c1cccc(O)c1 | 17% (active)
14 | c1cnc2c(c1)ccc1cccnc12 | 9.8% (active)
15 | CCCCCCCCCCCCCCSCC(=O)O | 9.4% (active)
16 | O=NN(CCCl)C(=O)NCCCl | 10.3% (active)
17 | Cc1ccc(S(=O)(=O)NC(=O)NN2CCCCCC2)cc1 | 49.9% (active)
18 | O=C(O)CP(=O)(O)O | 10% (active)
19 | C[C@@H](NCCc1ccc(O)cc1)[C@@H](O)c1ccc(O)cc1 | 14.4% (active)
20 | Cc1cccc(C)c1NC(=O)C(C)N (stereo not drawn) | 17.2% (active)
21 | NC(N)=NC(=O)c1nc(Cl)c(N2CCCCCC2)nc1N | 24.3% (active)
22 | Nc1ncnc2c1ncn2C1CCCO1 (stereo not drawn) | -13.6% (inactive)
23 | O=C1NC(=O)/C(=C/c2ccc3nccnc3c2)S1 | 5.7% (active)
24 | CN(C)CCOC(=O)COc1ccc(Cl)cc1 | 2.2% (active)
25 | CC(C)(C)c1ccc(/C=C/C(=O)Nc2ccc3c(c2)OCCO3)cc1 | 17.7% (active)
26 | CC(C)ON([C@@H](C(=O)NO)C(C)C)S(=O)(=O)c1ccc(-c2ccccc2)cc1 | 8.1% (active)

Row | Structure (SMILES) | inhibition
27 | CSc1ccccc1N1CCN(CCCCCC(=O)NC2CCCc3ccccc32)CC1 (stereo not drawn) | 11.3% (active)
28 | COc1cc(SC)ccc1C(=O)N1CCC(Cc2ccccc2)CC1 | -5.8% (inactive)
29 | NOCC(=O)O | 3% (active)
30 | CCn1ccnc1CC1COc2ccccc2O1 (stereo not drawn) | -2.8% (inactive)
31 | NNc1nncc2ccccc12 | 92.6% (active)
32 | CC12CC3CC(C)(C1)CC(N)(C3)C2 | -1.7% (inactive)
33 | NC(=O)N1c2ccccc2C=Cc2ccccc21 | 12.3% (active)
34 | O=C1c2ccccc2-c2n[nH]c3cccc1c23 | -5.6% (inactive)
35 | CC(C)COCC(CN(Cc1ccccc1)c1ccccc1)N1CCCC1 (stereo not drawn) | 40.1% (active)
36 | CCCCOc1cc(CC2CNC(=O)N2)ccc1OC (stereo not drawn) | 2.2% (active)
37 | CN(C)c1nc2c(Br)c(Br)c(Br)c(Br)c2[nH]1 | 46.6% (active)
38 | COCC(=O)O[C@]1(CCN(C)CCCc2nc3ccccc3[nH]2)CCc2cc(F)ccc2[C@@H]1C(C)C | 2.9% (active)
39 | CCCN(CCc1ccccc1)C1CCc2c(O)cccc2C1 (stereo not drawn) | 14% (active)
40 | N#C/C(=C\c1ccc(O)c(O)c1)C(=O)c1ccc(O)c(O)c1 | 81.2% (active)
41 | COc1cccc(OC)c1OCCNCC1COc2ccccc2O1 (stereo not drawn) | 23.5% (active)
42 | CC(N)(C(=O)O)c1ccc(C(=O)O)cc1 (stereo not drawn) | 10.5% (active)
43 | COc1ccccc1N1CCN(CCCNc2c(C)c(=O)n(C)c(=O)n2C)CC1 | 16.8% (active)
44 | CCC(NC(C)C)C(O)c1ccc(O)c(O)c1 (stereo not drawn) | 38.5% (active)
45 | CC(=O)N1CCN(c2ccc(OC[C@H]3CO[C@](Cn4ccnc4)(c4ccc(Cl)cc4Cl)O3)cc2)CC1 | 56.3% (active)
46 | O=c1cc(-c2ccccc2F)[nH]c2cc3c(cc12)OCO3 | 6.4% (active)
47 | COC(=O)C(C)(N)Cc1ccc(O)cc1 (stereo not drawn) | 2.3% (active)
48 | CC[C@H](C)C(=O)O[C@H]1CCC=C2C=C[C@H](C)[C@H](CC[C@@H]3C[C@@H](O)CC(=O)O3)[C@H]21 | 8.8% (active)
49 | Nc1ncnc2n[nH]c(Nc3ccc(F)cc3)c12 | 81.8% (active)
50 | Nc1ccc(S(=O)(=O)Nc2ccnn2-c2ccccc2)cc1 | 27.9% (active)
51 | COC(=O)C1=C(C)NC(C)=C(C(=O)OC)C1c1ccccc1[N+](=O)[O-] | 54.9% (active)
52 | Nc1c2c(nc3ccccc13)CCCC2O (stereo not drawn) | 4% (active)

Row | Structure (SMILES) | inhibition
53 | CC(C(O)c1ccc(O)cc1)N1CCC(Cc2ccccc2)CC1 (stereo not drawn) | 4% (active)
54 | Cc1cccc(C#Cc2ccccc2)n1 | 15.5% (active)
55 | CN1C2CCC1CC(OC(=O)C(O)c1ccccc1)C2 (stereo not drawn) | 6.4% (active)
56 | Nc1nc(OCc2ccccc2)c2[nH]cnc2n1 | 5.5% (active)
57 | CC(C)(C)NCC(O)COc1nsnc1N1CCOCC1 (stereo not drawn) | 3.8% (active)
58 | O=C(O)c1ccccc1Nc1cccc(OCc2ccc3ccccc3n2)c1 | 70.1% (active)
59 | C1CCc2nnnn2CC1 | 15.2% (active)
60 | CN1CCCC1CCOC(C)(c1ccccc1)c1ccc(Cl)cc1 (stereo not drawn) | 7.6% (active)
61 | CCCCCCCCc1ccc(-c2ccc(C(=O)O)cc2)cc1 | 14.5% (active)
62 | Cc1cc(Cn2cnc3c2C[C@@H](C(=O)O)N(C(=O)C(c2ccccc2)c2ccccc2)C3)ccc1N | 29.8% (active)
63 | CNCCc1cnc(CCC(c2ccccc2)c2ccccc2)[nH]1 | 14.6% (active)
64 | CC(C)(C)c1ccc(C(=O)CCCN2CCC(OC(c3ccccc3)c3ccccc3)CC2)cc1 | 8.3% (active)
65 | COc1cc(C(O)CO)ccc1O (stereo not drawn) | 13.7% (active)
66 | CC1=C(C)C(=O)C(CCCCC#CCCCC#CCO)=C(C)C1=O | 32.9% (active)
67 | NC(N)=NCc1cccc(I)c1 | 0.4% (active)
68 | NC(=O)C1=C[N+](=C2OC(COP(=O)(O)OP(=O)([O-])OC[C@H]3O[C@@H](n4cnc5c(N)ncnc54)C(OP(=O)(O)O)[C@H]3O)C(O)C2O)C=CC1 (stereo partly drawn) | -12.9% (inactive)
69 | CC(=O)NNC(=O)N1Cc2ccccc2Oc2ccc(Cl)cc21 | 17.2% (active)
70 | COc1cc2c(c(OC)c1OC)-c1ccc(OC)c(=O)cc1[C@@H](NC(C)=O)CC2 | -1% (inactive)
71 | CSC(N)=NCCC[C@H](N)C(=O)O | 8% (active)
72 | NC(Cc1ccc(Cl)cc1)C(=O)O (stereo not drawn) | 6.1% (active)
73 | CCCCNc1cc(C(=O)O)cc(S(N)(=O)=O)c1Oc1ccccc1 | -9.6% (inactive)
74 | N[C@@H](CS(=O)O)C(=O)O | 16% (active)
75 | COC(=O)[C@H]1[C@H]2C[C@@H]3c4[nH]c5cc(OC)ccc5c4CCN3C[C@H]2C[C@@H](OC(=O)c2cc(OC)c(OC)c(OC)c2)[C@@H]1OC | 33% (active)
76 | CN/C(=C\[N+](=O)[O-])NCCSCc1ccc(CN(C)C)o1 | 14.5% (active)
77 | COc1ccccc1OCCNCC(O)COc1cccc2[nH]c3ccccc3c12 (stereo not drawn) | 11% (active)
78 | CN(C)CCC(c1ccccc1)c1ccccn1 (stereo not drawn) | 4.2% (active)

Row | Structure (SMILES) | inhibition
79 | O=c1[nH]c2cc(C(F)(F)F)ccc2n1-c1cc(C(F)(F)F)ccc1O | 11.5% (active)
80 | NCCS(=O)(=O)O | 9.8% (active)
81 | COc1cc2nc(N3CCN(C(=O)C4CCCO4)CC3)nc(N)c2cc1OC (stereo not drawn) | 8.6% (active)
82 | COc1cc(C(O)C(=O)O)ccc1O (stereo not drawn) | 12.1% (active)
83 | CC(C)C(=O)c1c(C(C)C)nn2ccccc12 | 12.7% (active)
84 | CC(C)OC(=O)C(C)(C)Oc1ccc(C(=O)c2ccc(Cl)cc2)cc1 | 1.9% (active)
85 | C1CCC(N=C(NC23CC4CC(CC(C4)C2)C3)N2CCOCC2)CC1 | 8.2% (active)
86 | C=C1C[C@@]23CC[C@H]4[C@@](C)(CCC[C@@]4(C)C(=O)O)[C@@H]2CC[C@]1(O)C3 | 9% (active)
87 | C#CCCN | 25.9% (active)
88 | O=C(/C=C/c1ccc(O)cc1)c1ccc(O)cc1O | 58.4% (active)
89 | O=C(O)c1cc2cc(Cc3cccnc3)ccc2o1 | 12.1% (active)
90 | c1ccc2c(c1)CCCC2C1=NCCN1 (stereo not drawn) | 7.7% (active)
91 | NCCCCN=C(N)N | 15.4% (active)
92 | OC[C@H]1NC[C@@H](O)[C@@H]1O | 10.5% (active)
93 | CC(C)Cn1c(=O)n(C)c(=O)c2[nH]cnc21 | -4.6% (inactive)
94 | CCNC(=O)N1CCN(CCCC(c2ccc(F)cc2)c2ccc(F)cc2)CC1 | 8.8% (active)
95 | O=C(O)CN(CCN(CC(=O)O)CC(=O)O)CCN(CC(=O)O)CC(=O)O | 25.6% (active)
96 | CC(C)c1ccc2c(c1)c(SC(C)(C)C)c(CC(C)(C)C(=O)O)n2Cc1ccc(Cl)cc1 | 0.2% (active)
97 | CN(C(=O)CCCOc1ccc2[nH]c(=O)ccc2c1)C1CCCCC1 | 13.1% (active)
98 | O=C(CCCN1CCC(O)(c2ccc(Cl)cc2)CC1)c1ccc(F)cc1 | 4.3% (active)
99 | Cc1nc2n(c(=O)c1CCN1CCC(c3noc4cc(F)ccc34)CC1)CCCC2O (stereo not drawn) | 0% (inactive)
100 | O=C1CCC(c2ccc(-n3ccnc3)cc2)=NN1 | 10% (active)
101 | CCN(CC)CCNC(=O)c1ccc(N)cc1 | 7.8% (active)
102 | NC(=O)c1ccc2[nH]ccc2c1 | -15.5% (inactive)
103 | CC[C@@H](CO)Nc1nc(NCc2ccccc2)c2ncn(C(C)C)c2n1 | 24.9% (active)

Source: PubChem BioAssay AID1347420 (Sanford-Burnham Center for Chemical Genomics, 2020)
